# Laboratory results from the supplement of paper PMC10981050.
# Several values for one entry are separate records, joined by “and”; a condition that tells them apart may be missing. Identical values can stand only once. Counter-ions that a name gives are not always drawn.
# Experiments:
# Experiment in all cases: cell viability relative to vehicle control; higher = less cytotoxic
# Details in all cases: 10 µM
# K562 = tested on: K562
# Outline: (§1)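 Each screen used CRISPR-edited mutant and wild-type clones from four leukaemia lines. Compounds were acoustically dispensed at a single 10 µM dose, and CellTiter-Glo luminescence was read after 48 h with the supernatant first removed. Viability was analysed in Genedata Screener and given as percent of the on-plate vehicle control.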
# MARIMO = tested on: MARIMO
# Outline: as §1
# MOLM14 = tested on: MOLM14
# Outline: as §1
# OCI-AML2 = tested on: OCI-AML2
# Outline: as §1
Compound,cell viability (K562; SRSF2 genotype: SRSF2 P95H/wt),cell viability (K562; SRSF2 genotype: SRSF2 wt/wt) [%],cell viability (MARIMO; SRSF2 genotype: SRSF2 P95H/wt) [%],cell viability (MARIMO; SRSF2 genotype: SRSF2 wt/wt) [%],cell viability (MOLM14; SRSF2 genotype: SRSF2 P95H/wt) [%],cell viability (MOLM14; SRSF2 genotype: SRSF2 wt/wt) [%],cell viability (OCI-AML2; SRSF2 genotype: P95H/wt) [%],cell viability (OCI-AML2; SRSF2 genotype: wt/wt) [%]
CCCC(C)NC(=O)c1ccc(Cl)c(Cl)c1 (stereo not given),101% and 97.6%,105,90.5,96.2,112,103,96,96.8
O=C(O)c1ccc(-n2nc(-c3ccccc3O)nc2-c2ccccc2O)cc1 [Deferasirox (Exjade)],93.5% and 95.5%,76.4,60.3,74,83.5,60,58.3,67.8
O=C(/C=C\n1cnc(-c2cc(C(F)(F)F)cc(C(F)(F)F)c2)n1)NNc1cnccn1 [Selinexor (KPT-330)],8.08% and 19.9%,13.9,22.6,22.3,2.17,1.26,6.48,11.4
COc1cc2nc(N3CCN(C(=O)C4CCCO4)CC3)nc(N)c2cc1OC (stereo not given) [Terazosin HCl Dihydrate],101% and 95.7%,97,101,105,99.1,96.2,94.8,103
CC(=O)O[C@@H]1C[C@@]23C[C@@]24CC[C@H](O[C@@H]2OC[C@@H](O)[C@H](O)[C@H]2O)C(C)(C)[C@@H]4CC=C3[C@]2(C)C[C@@H]3OC4(C[C@@H](C)[C@@H]3[C@@]12C)OC(O)C1(C)OC41 (stereo not given in full) [Cimicifugoside],110% and 103%,105,109,111,108,106,99,96
Cc1ccc2nc(NCCN)c3ncc(C)n3c2c1,37.6% and 36.4%,34.5,7.18,3,1.38,0.62,2.44,13
CC(=O)CCc1ccccc1 [Benzylacetone],100% and 103%,104,101,92.5,106,98.6,106,94.8
CC1(C)S[C@@H]2[C@H](NC(=O)[C@H](NC(=O)N3CCN(S(C)(=O)=O)C3=O)c3ccccc3)C(=O)N2[C@H]1C(=O)O [Mezlocillin Sodium],100% and 98.1%,102,101,112,100,101,97.4,112
COC(=O)CC1CC(c2ccc(O)cc2)=NO1 (stereo not given),113% and 102%,104,102,112,77.1,102,104,103
CC(C)NCC(O)c1ccc(O)c(O)c1 (stereo not given) [Isoprenaline hydrochloride],92.4% and 104%,96.9,98.4,100,89.7,96.5,104,101
COc1cc(F)c(C(C)C)cc1-c1ccc(C(F)(F)F)cc1CN1C(=O)O[C@H](c2cc(C(F)(F)F)cc(C(F)(F)F)c2)[C@@H]1C [Anacetrapib (MK-0859)],97.5% and 95.6%,92.9,91.2,105,98.7,99,91.8,102
C=C(C)[C@@H]1CC[C@]2(C(=O)O[C@@H]3O[C@H](CO[C@@H]4O[C@H](CO)[C@@H](O[C@@H]5O[C@@H](C)[C@H](O)[C@@H](O)[C@H]5O)[C@H](O)[C@H]4O)[C@@H](O)[C@H](O)[C@H]3O)CC[C@]3(C)[C@H](CC[C@@H]4[C@@]5(C)CC[C@H](O[C@@H]6OC[C@H](O)[C@H](O)[C@H]6O[C@@H]6O[C@@H](C)[C@H](O)[C@@H](O)[C@H]6O)[C@@](C)(CO)[C@@H]5CC[C@]43C)[C@@H]12 [Anemoside B4],93.9% and 103%,92,96.1,110,96.9,97.4,93.2,105
O=C(NCCO[N+](=O)[O-])c1cccnc1 [Nicorandil (Ikorel)],101% and 99.9%,108,108,108,93.4,99.1,82.1,94
CC1(C)CCC[C@](C)([C@H]2CC[C@]3(C)[C@@H]2[C@H](O)C[C@@H]2[C@@]4(C)CC[C@H](O)C(C)(C)[C@@H]4[C@@H](O)C[C@]23C)O1 [Panaxatriol],105% and 99.1%,97.5,103,105,98.6,103,102,109
Cc1cc(C)nc(NC(=S)N2CCN(Cc3ccc(C(F)(F)F)cc3)CC2)c1,71.2% and 80.6%,73.2,67.4,64.5,77.3,86.6,37.8,54
CNCc1cc(-c2ccccc2F)n(S(=O)(=O)c2cccnc2)c1 [Vonoprazan Fumarate (TAK-438)],94.5% and 98%,94.2,85.5,89.8,93,91.3,97.1,85.7
O=C1CCc2cc(OCCCCc3nnnn3C3CCCCC3)ccc2N1 [Cilostazol],97.9% and 98.4%,96.8,103,102,100,101,109,97.9
NC(=O)c1ccc(-c2nc(-c3ccccn3)c(-c3ccc4c(c3)OCO4)[nH]2)cc1,103% and 105%,97.9,100,106,102,97.9,109,98.3
O=C(O)CCc1c[nH]c2ccccc12 [3-Indolepropionic acid],92.7% and 95.1%,102,98.8,96.4,97.8,96.9,103,98.3
N#Cc1ccc(COC[C@H]2O[C@@H](n3c(NCc4ccc(Cl)c(Cl)c4)nc4c(N)ncnc43)[C@H](O)[C@@H]2O)cc1,52% and 62.8%,45.7,32.5,35.6,26,14.3,35.1,34.8

Compound,cell viability (K562; SRSF2 genotype: SRSF2 P95H/wt),cell viability (K562; SRSF2 genotype: SRSF2 wt/wt) [%],cell viability (MARIMO; SRSF2 genotype: SRSF2 P95H/wt) [%],cell viability (MARIMO; SRSF2 genotype: SRSF2 wt/wt) [%],cell viability (MOLM14; SRSF2 genotype: SRSF2 P95H/wt) [%],cell viability (MOLM14; SRSF2 genotype: SRSF2 wt/wt) [%],cell viability (OCI-AML2; SRSF2 genotype: P95H/wt) [%],cell viability (OCI-AML2; SRSF2 genotype: wt/wt) [%]
COc1cc2oc(=O)ccc2cc1O [Isoscopoletin],95.2% and 95.4%,96.4,95.6,94.7,104,97.2,97.1,93.8
Cc1cc(C)c(S(=O)(=O)n2cc(C)cc2C)c(C)c1,90.6% and 98.6%,95.1,90.8,88.4,84.7,92.2,99.7,102
C#C[C@]1(O)CC[C@H]2[C@@H]3CCC4=CC(=O)CC[C@@H]4[C@H]3CC[C@@]21C [Norethindrone (Norethisterone)],103% and 101%,100,101,116,98.3,106,107,111
CC(C)c1ccccc1Cc1cc(C(=O)Nc2ccc(S(=O)(=O)c3ccccc3C(C)(C)C)cc2)c(O)c(O)c1O,8.56% and 5.5%,7.92,17.6,18.2,4.45,1.48,2.91,8.83
CCOC(=O)C1=C(N)Oc2ccc(Br)cc2C1C(C#N)C(=O)OCC (stereo not given),84.9% and 89.9%,86.5,65.6,56,48.6,74.9,67.4,66
O=C(O)c1ccccc1-c1c2cc(Br)c(=O)c(Br)c-2oc2c(Br)c(O)c(Br)cc12 [Eosin Y Disodium],97.2% and 95.8%,90.1,96,92.8,85.3,93.6,91.7,93.4
C=C[C@@H]1C[C@]1(NC(=O)[C@@H]1C[C@@H]2CN1C(=O)[C@H](C(C)(C)C)NC(=O)O[C@@H]1C[C@H]1CCCCCc1nc3ccc(OC)cc3nc1O2)C(=O)NS(=O)(=O)C1CC1 [Grazoprevir],96.2% and 101%,93.4,115,123,111,105,116,115
O=C(Oc1cc(S(=O)(=O)c2ccccc2)ccc1[N+](=O)[O-])c1ccc(Cl)cc1,104% and 109%,106,106,103,104,107,114,115
COc1ccc2[nH]cc(/C=C3\C(=O)Nc4ccc(NC(=O)CCN5CCCCC5)cc43)c2c1,7.59% and 11%,8.26,37.9,33.6,0.75,0.77,0.4,0.72
O=c1[nH]cnc2ccccc12 [4-Hydroxyquinazoline],99.8% and 93.6%,96.8,93.8,92.2,106,95.5,99.6,92.6
CC(=O)Oc1cc(C(F)(F)F)ccc1C(=O)O [Triflusal],101% and 90.6%,99.7,98.9,101,97.7,101,92.2,102
O=C(O)C=Cc1cccc(O)c1 [3-Hydroxycinnamic acid],106% and 93.7%,97.5,86.6,97.3,87.9,93.2,91.4,94.3
CCCCCCCCCCCCCCCCCC[N+](C)(C)C [Trimethyloctadecylammonium bromide],13.1% and 20%,48.1,12.1,16.6,0.73,0.49,0.97,2.46
CC[C@H]1OC(=O)[C@H](C)[C@@H](O[C@H]2C[C@@](C)(OC)[C@@H](O)[C@H](C)O2)[C@H](C)[C@@H](O[C@@H]2O[C@H](C)C[C@H](N(C)C)[C@H]2O)[C@](C)(O)C[C@@H](C)C(=O)[C@H](C)[C@@H](O)[C@]1(C)O [Erythromycin],99.5% and 99.1%,97.1,101,98.2,104,99.6,106,103
COCCOc1ccc2c(c1)ncn2-c1ccc2cccc(N3CCC(N)CC3)c2n1,72.2% and 70.2%,63.5,2.19,1.07,0.96,-0.03,0.57,3.99
O=C1NC(=O)/C(=C/c2cccc(C(F)(F)F)c2)S1,107% and 103%,110,105,94.9,97.4,102,111,104
COc1ccc(/C=C/c2cc(O)cc(O)c2)cc1O [Rhapontigenin],95.7% and 103%,105,101,97.9,119,109,94.2,86.2
CCCCCCCCCCCC(=O)O [Lauric Acid],91.8% and 82.9%,85.7,89.8,101,92.6,92.1,94.9,96.1
COc1cc(CCC(C)=O)ccc1O [Vanillylacetone],104% and 93.6%,91.8,100,108,101,101,97.8,108
CC1(C)[C@@H](O)CC[C@]2(C)[C@H]3C(=O)C=C4[C@@H]5C[C@@](C)(C(=O)O)CC[C@]5(C)CC[C@@]4(C)[C@]3(C)CC[C@@H]12 [Enoxolone (Glycyrrhetin)],97.3% and 106%,102,109,105,104,103,110,106
